Screens: PubChem BioAssay, several laboratories
PostGolgi yeast: growth inhibition of a yeast mutant, post-Golgi transport screen. post-Golgi transport phenotypic cell assay. inhibition, % at 10 µM. 0.9% of 98,000 active;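 further: yeast cells grown in 1536-well plates; yeast grown about 18 h at 30C before absorbance read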
sEH inh: blocks human soluble epoxide hydrolase activity; P34913; recombinant human sEH enzymatic activity assay; inhibition, % at 2 µM; 0.34% of 91,000 active; AID 707; in the data active means inhibition above about 80%
Target sequence (P34913 whole entry, looked up): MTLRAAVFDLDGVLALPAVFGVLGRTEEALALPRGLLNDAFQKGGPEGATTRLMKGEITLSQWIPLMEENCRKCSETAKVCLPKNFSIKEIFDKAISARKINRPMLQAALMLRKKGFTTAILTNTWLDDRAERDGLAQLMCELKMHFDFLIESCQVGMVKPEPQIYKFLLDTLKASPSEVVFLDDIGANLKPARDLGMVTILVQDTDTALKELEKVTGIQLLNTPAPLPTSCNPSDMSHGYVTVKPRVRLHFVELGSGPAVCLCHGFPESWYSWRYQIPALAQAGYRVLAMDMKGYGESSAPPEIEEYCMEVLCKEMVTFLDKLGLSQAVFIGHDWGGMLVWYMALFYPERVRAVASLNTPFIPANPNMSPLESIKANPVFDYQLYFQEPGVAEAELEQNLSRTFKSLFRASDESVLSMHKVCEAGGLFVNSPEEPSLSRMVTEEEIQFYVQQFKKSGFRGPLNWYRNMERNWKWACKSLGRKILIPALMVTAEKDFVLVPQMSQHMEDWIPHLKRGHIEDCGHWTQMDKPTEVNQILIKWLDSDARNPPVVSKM
PostGolgi ctrl: inhibits growth of the yeast control strain | 5% of 98,000 active | inhibition, % at 10 µM | efflux-deficient yeast background strain, growth absorbance A615, 16 h | AID 738
Cav3 T inh: blocks human Cav3.2 T-type calcium channel. O95180. 4% of 100,000 active. Cav3.2-expressing cells, Fluo-4 calcium fluorescence FDSS; active compounds read low. AID 449739. B-score at 10 µM;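 active means single-dose well whose peak fluorescence ratio is a statistical outlier from its plate by either plate-standardised score or position-corrected B-score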
sEH act: increases human soluble epoxide hydrolase activity; purified human sEH enzymatic activity, activator screen; activation, % at 2 µM; 0.04% of 91,000 active; in the data active means activation above about 37%
The depositor's hits bear a star. This is a sample that favours compounds with a hit; in the whole collection about 7.8% have one here. Unless noted, no stated cut-off is given here; in the data, active means inhibition above about 30%; inactive means the rest.

`O=C(NCCC(c1ccccc1)c1ccccc1)c1ccc(Br)o1` gave PostGolgi yeast -4, sEH inh 97*, PostGolgi ctrl 29, Cav3 T inh -6.5* and sEH act -97.
For CCCCOc1ccc(-c2ncc(C(=O)O)c(C)n2)cc1 the results were PostGolgi yeast 44*, sEH inh 10, PostGolgi ctrl 4, Cav3 T inh -0.089 and sEH act -9.
Screening Cc1nc(SCC(=O)N2CCCc3ccccc32)c2oc3ccccc3c2n1 returned PostGolgi yeast -2, sEH inh -2, PostGolgi ctrl 41*, Cav3 T inh -3.3 and sEH act 0.
Screening O=C(c1ccc2c(c1)OCO2)N(Cc1ccco1)C1(C(=O)NC2CCCCC2)CCCCC1 returned PostGolgi yeast 5, sEH inh 5, PostGolgi ctrl 13, Cav3 T inh 1.1 and sEH act -7.
c1cn(CCCNc2ncnc3sc4c(c23)CCC4)cn1 was read as PostGolgi yeast 15, PostGolgi ctrl 4 and Cav3 T inh 1.1.
`CC(C)Cc1nc(N2CCN(C(=O)C(C)C)CC2)c(C#N)c2c1CCC2` gave PostGolgi yeast 9, sEH inh 7, PostGolgi ctrl 23, Cav3 T inh -5.7* and sEH act -4.
For COCCCNc1c2c3c(cccc3[nH]c1=O)C(=O)c1ccccc1-2 the results were PostGolgi yeast 0, sEH inh -18, PostGolgi ctrl 19, Cav3 T inh -12* and sEH act 17.
CN(Cc1ccccc1)S(=O)(=O)c1ccc(C(=O)Nc2nnc(C3CC3)o2)cc1 was read as PostGolgi yeast -7, sEH inh 6, PostGolgi ctrl 20, Cav3 T inh -1.1 and sEH act -5.
For CCOC(=O)N1CCN(C(=O)CSCC(=O)Nc2nc(-c3ccc(-c4ccccc4)cc3)cs2)CC1 the results were PostGolgi yeast 6, sEH inh -1, PostGolgi ctrl 27, Cav3 T inh -3.6 and sEH act 2.
CCOc1ccc(OCC)c(NC(=O)C2CCN(S(=O)(=O)c3cccc4nonc34)CC2)c1 was read as PostGolgi yeast -9, sEH inh -7, PostGolgi ctrl -1 and sEH act 10.
`CCCCNC(=O)N(O)C1N(CCCC)C(=O)N(CC(=O)OC)C1(C)C` (centres undefined) gave sEH inh 6, Cav3 T inh 0.43 and sEH act -6.
COCCNC(=O)c1c(N)n(-c2cccc(C)c2)c2nc3ccccc3nc12 was read as PostGolgi yeast 16, sEH inh -8, PostGolgi ctrl 14, Cav3 T inh -6.1* and sEH act 7.
For CC(=O)c1cn(CC(=O)Nc2ccc(C)cc2C)c2ccccc12 the results were sEH inh 4, Cav3 T inh -0.38 and sEH act 1.
O=S(=O)(c1cccs1)N1CCC(Cc2ccccc2)CC1 was read as PostGolgi yeast -5, sEH inh 9, PostGolgi ctrl 35*, Cav3 T inh 0.032 and sEH act -7.
Screening CCOC(=O)c1sc(NC(=O)CSc2n[nH]c(-c3ccccc3)n2)c(C#N)c1C returned PostGolgi yeast -7 and PostGolgi ctrl 41*.
Screening COc1ccc(-c2nc3c4ccccc4[nH]c(=O)n3n2)cc1 returned PostGolgi yeast 14, sEH inh 2, PostGolgi ctrl 13, Cav3 T inh 0.89 and sEH act -4.
For O=C(NCc1ccco1)c1ccc(S(=O)(=O)N2CCCc3ccccc32)cc1 the results were PostGolgi yeast -15, sEH inh -1, PostGolgi ctrl 2, Cav3 T inh -3.9* and sEH act -2.
For Cc1ccc(-c2nnn(CC(=O)N3CCCc4ccccc43)n2)cc1 the results were PostGolgi yeast -12, sEH inh -10, PostGolgi ctrl 9, Cav3 T inh -4.7* and sEH act 8.
O=C(Nc1ccccc1C(=O)NC(Cc1c[nH]c2ccccc12)C(=O)O)c1ccco1 (centres undefined) was read as PostGolgi yeast 3, sEH inh 12, PostGolgi ctrl -10 and sEH act -10.
For O=C1Nc2ccc(F)cc2C12SCCS2 the results were PostGolgi yeast -1, sEH inh -3, PostGolgi ctrl 4 and sEH act 2.
For O=S(=O)(Cc1ccccc1Cl)Nc1ccccn1 the results were PostGolgi yeast 0, sEH inh -1, PostGolgi ctrl -3, Cav3 T inh 0.98 and sEH act 2.
For CC(C)c1ccc(NC2(C#N)C(=O)Nc3ccccc32)cc1 (centres undefined) the results were PostGolgi yeast -7, sEH inh 10, PostGolgi ctrl 7 and sEH act -9.
COc1ccccc1NC(=O)C1CCCN(c2nc(C)cc(C)n2)C1 (centres undefined) was read as sEH inh -5, Cav3 T inh 0.027 and sEH act 4.
`O=C(NC1CC2CCCC(C1)N2C1CC1)NC12CC3CC(CC(C3)C1)C2` (centres undefined) gave sEH inh 99* and sEH act -99.
`CC(C)c1c(O)nc(SCC(=O)Nc2ccc3c(c2)CCC3)[nH]c1=O` gave PostGolgi yeast 1, PostGolgi ctrl 10 and Cav3 T inh -1.6.
Screening CCOc1ccc(NC(=O)NCC2CCN(c3ccc(OC)cc3)C2)cc1 (centres undefined) returned PostGolgi yeast 2, sEH inh 88*, PostGolgi ctrl 9, Cav3 T inh -0.66 and sEH act -88.
O=C(CCCC(=O)N1CCCc2ccccc21)N1CCCc2ccccc21 was read as PostGolgi yeast -7, PostGolgi ctrl 4 and Cav3 T inh -2.2.
`CCOc1ccccc1NC(=O)CN(c1ccc(C)cc1)S(=O)(=O)c1c(C)noc1C` gave PostGolgi yeast -2, sEH inh -13, PostGolgi ctrl 39*, Cav3 T inh -4.7* and sEH act 12.
Screening COC(=O)c1c(C)n(-c2ccc(C)cc2)c2ccc(O)cc12 returned PostGolgi yeast -8, sEH inh 2, PostGolgi ctrl 47*, Cav3 T inh 1.1 and sEH act -2.
Screening CCn1c(=O)c(C(=O)CN2CCCc3ccccc32)c(N)n(Cc2ccccc2)c1=O returned PostGolgi yeast 1, PostGolgi ctrl 6 and Cav3 T inh -6.1*.
For COc1ccc(-c2nc3c(c(=O)n(C)c(=O)n3C)n2CC2CC(c3ccccc3)=NO2)cc1OC (centres undefined) the results were sEH inh 5, Cav3 T inh 3.4* and sEH act -5.
`COc1cccc(/C=N/NC(=O)c2ccc(OCc3cccc(Br)c3)cc2)c1` gave PostGolgi yeast 0, sEH inh 46, PostGolgi ctrl 12, Cav3 T inh -6* and sEH act -48.
Screening Cc1[nH]nc(-c2ccc(OCc3cnn(-c4ccccc4)c3)cc2O)c1Oc1ccccc1F returned PostGolgi yeast 1, sEH inh -8, PostGolgi ctrl 42*, Cav3 T inh -0.026 and sEH act 10.
`Cc1cc(C)nc(/N=C2\NC(=O)CC(C(=O)O)N2CCc2c[nH]c3ccccc23)n1` (centres undefined) gave PostGolgi yeast 1, sEH inh 2, PostGolgi ctrl 3, Cav3 T inh 0.9 and sEH act 0.
